Assay in all cases: DAPPL (digital affinity profiling via proximity ligation, sequencing); 10 mM Tris-HCl pH 7.5, 50 mM NaCl, 1 mM DTT, 4% glycerol, room temperature, 30 min; GST-TFs on glutathione beads, 16-mer random dsDNA library, 0.1% formaldehyde crosslink after washing; high values mean tight binding
Holding throughout (settings): protein: recombinant; tags: N-terminal GST; dsDNA, one strand shown

One test has as its target T1, ERF (Homo sapiens, UniProt P50548 1-548).
T1 sequence: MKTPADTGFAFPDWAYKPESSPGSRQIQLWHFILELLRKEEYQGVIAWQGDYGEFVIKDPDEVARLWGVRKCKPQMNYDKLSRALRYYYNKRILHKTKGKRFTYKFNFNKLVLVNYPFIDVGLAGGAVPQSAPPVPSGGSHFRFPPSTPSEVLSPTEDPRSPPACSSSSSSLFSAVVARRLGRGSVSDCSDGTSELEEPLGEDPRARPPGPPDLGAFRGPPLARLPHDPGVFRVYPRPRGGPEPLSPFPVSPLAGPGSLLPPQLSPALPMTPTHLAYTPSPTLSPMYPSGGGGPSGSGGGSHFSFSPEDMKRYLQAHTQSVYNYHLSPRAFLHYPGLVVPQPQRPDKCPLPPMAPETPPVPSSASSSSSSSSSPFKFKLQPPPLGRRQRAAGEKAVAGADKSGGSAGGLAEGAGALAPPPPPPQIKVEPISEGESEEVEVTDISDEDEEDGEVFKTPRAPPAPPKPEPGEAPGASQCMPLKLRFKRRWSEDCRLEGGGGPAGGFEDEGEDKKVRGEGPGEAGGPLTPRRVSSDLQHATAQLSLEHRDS
An outline of the steps: (§1)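 Binding signal is each hexamer's read frequency for a factor divided by its frequency in the tag-only sample. The factors were GST-fused human transcription factors from yeast, captured on glutathione beads, DNA-barcoded and pooled with that sample. Pools were incubated with 200 nmole of a random double-stranded 16-mer DNA library in Tris/NaCl/DTT/glycerol buffer at room temperature for 30 min, then washed, crosslinked with 0.1% formaldehyde, proximity-ligated with BsaI/T4 ligase (1 h, 37 °C), PCR-amplified and sequenced on an Illumina NextSeq500.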

The target in another test is T2, ETV3L (Homo sapiens, UniProt Q6ZN32 1-361).
T2 sequence: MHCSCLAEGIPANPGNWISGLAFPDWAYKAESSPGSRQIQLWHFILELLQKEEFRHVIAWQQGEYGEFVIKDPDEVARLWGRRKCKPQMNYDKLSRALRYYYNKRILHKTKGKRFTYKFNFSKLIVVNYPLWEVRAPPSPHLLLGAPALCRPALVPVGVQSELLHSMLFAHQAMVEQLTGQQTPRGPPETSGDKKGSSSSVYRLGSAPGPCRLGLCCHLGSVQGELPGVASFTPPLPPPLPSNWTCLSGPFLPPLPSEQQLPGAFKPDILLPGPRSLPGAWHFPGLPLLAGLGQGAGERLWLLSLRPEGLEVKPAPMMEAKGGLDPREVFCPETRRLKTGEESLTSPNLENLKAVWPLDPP
An outline of the steps:
as §1

The target of a further test is T3, ETS2 (Homo sapiens, UniProt P15036 1-469).
T3 sequence: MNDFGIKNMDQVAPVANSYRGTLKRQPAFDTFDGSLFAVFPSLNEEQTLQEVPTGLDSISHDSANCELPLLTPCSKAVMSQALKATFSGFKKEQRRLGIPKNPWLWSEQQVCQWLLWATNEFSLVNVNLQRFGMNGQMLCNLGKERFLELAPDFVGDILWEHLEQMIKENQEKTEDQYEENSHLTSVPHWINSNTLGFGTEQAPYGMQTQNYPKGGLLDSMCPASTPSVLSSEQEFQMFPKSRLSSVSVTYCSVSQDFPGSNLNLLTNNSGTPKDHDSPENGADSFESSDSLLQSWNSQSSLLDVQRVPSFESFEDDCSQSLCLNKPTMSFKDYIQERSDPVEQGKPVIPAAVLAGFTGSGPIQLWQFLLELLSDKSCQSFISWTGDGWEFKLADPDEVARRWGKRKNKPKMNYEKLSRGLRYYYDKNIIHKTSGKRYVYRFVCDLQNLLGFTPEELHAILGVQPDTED
An outline of the steps:
as §1

A further test has as its target T4, SPDEF (Homo sapiens, UniProt O95238 1-335).
T4 sequence: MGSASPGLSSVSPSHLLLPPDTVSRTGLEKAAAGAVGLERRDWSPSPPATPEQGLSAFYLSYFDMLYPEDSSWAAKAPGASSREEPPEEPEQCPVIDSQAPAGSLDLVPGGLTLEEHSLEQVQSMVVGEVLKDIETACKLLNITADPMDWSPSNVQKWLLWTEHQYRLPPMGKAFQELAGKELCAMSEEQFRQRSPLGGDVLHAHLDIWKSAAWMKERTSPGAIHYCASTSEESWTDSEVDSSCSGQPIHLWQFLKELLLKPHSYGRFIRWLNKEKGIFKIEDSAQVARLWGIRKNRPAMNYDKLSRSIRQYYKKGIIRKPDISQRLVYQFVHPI
A digest of the protocol:
as §1

The target of a further test is T5, ETV7 (Homo sapiens, UniProt Q9Y603 1-341).
T5 sequence: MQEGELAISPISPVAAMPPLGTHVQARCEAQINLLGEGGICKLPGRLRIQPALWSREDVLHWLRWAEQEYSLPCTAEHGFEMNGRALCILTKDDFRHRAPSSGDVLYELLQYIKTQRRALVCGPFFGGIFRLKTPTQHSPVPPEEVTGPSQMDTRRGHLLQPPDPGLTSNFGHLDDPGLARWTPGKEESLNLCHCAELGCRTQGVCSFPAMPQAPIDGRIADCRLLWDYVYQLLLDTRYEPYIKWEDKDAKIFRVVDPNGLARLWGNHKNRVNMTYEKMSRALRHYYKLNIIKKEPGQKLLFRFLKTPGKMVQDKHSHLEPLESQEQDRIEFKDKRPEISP
An outline of the steps:
as §1

Another test deals with T6, ELF5 (Homo sapiens, UniProt Q9UKW6-2 1-255).
T6 sequence: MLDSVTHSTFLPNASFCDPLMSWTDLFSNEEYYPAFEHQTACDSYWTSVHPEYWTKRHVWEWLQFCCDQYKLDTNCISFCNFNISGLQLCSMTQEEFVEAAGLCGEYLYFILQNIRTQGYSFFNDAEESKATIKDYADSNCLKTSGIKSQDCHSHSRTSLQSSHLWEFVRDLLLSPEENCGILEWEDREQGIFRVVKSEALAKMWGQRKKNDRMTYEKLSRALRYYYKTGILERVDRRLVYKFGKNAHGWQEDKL
A digest of the protocol:
as §1

The target in a further test is T7, ETV3 (Homo sapiens, UniProt P41162-2 1-143).
T7 sequence: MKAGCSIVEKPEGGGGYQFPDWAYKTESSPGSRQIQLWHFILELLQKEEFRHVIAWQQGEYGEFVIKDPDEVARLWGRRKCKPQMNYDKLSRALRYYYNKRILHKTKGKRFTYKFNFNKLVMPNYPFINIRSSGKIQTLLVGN
An outline of the steps:
as §1

A further test addresses ETV6 (Homo sapiens, UniProt P41212 1-452). An outline of the steps: as §1

ETV6, sequence (P41212 whole entry): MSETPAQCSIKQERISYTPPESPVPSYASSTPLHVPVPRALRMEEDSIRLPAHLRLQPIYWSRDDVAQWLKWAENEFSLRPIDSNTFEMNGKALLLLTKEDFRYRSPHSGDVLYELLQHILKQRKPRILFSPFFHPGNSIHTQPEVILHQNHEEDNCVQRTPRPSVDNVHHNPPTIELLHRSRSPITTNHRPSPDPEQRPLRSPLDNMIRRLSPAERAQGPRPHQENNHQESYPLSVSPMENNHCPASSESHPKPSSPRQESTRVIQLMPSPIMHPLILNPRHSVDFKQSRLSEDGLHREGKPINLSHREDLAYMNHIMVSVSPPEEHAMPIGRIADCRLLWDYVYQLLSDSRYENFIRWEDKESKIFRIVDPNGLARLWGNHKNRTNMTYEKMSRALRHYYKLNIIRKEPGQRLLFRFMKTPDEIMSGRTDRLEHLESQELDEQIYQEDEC

On to ACAATA, for which the binding signal was 1.21 fold enrichment (6-mer frequency, TF over GST control) in the test with ERF; 1.14 fold enrichment (6-mer frequency, TF over GST control) with ETV3L; 1.15 fold enrichment (6-mer frequency, TF over GST control) in the test with ETS2; 1.15 fold enrichment (6-mer frequency, TF over GST control) with SPDEF; 1.07 fold enrichment (6-mer frequency, TF over GST control) in the test with ETV7; 1.09 fold enrichment (6-mer frequency, TF over GST control) in the test with ELF5. For the same sequence, the binding signal was 1.21 fold enrichment (6-mer frequency, TF over GST control) with ETV3 and 1.18 fold enrichment (6-mer frequency, TF over GST control) with ETV6.
AACCTG: the binding signal is 1.17 fold enrichment (6-mer frequency, TF over GST control) with ERF; 1.08 fold enrichment (6-mer frequency, TF over GST control) with ETV3L; 1.27 fold enrichment (6-mer frequency, TF over GST control) with ETS2; 1.13 fold enrichment (6-mer frequency, TF over GST control) with SPDEF; 1.21 fold enrichment (6-mer frequency, TF over GST control) with ETV7; 1.16 fold enrichment (6-mer frequency, TF over GST control) in the test with ELF5. For the same sequence, the binding signal was 1.2 fold enrichment (6-mer frequency, TF over GST control) in the test with ETV3 and 1.14 fold enrichment (6-mer frequency, TF over GST control) with ETV6.
As for GCTTCG, the binding signal with ERF was 1.56 fold enrichment (6-mer frequency, TF over GST control); in the test with ETV3L, 1.31 fold enrichment (6-mer frequency, TF over GST control); with ETS2, 1.32 fold enrichment (6-mer frequency, TF over GST control); with SPDEF it was 1.35 fold enrichment (6-mer frequency, TF over GST control); in the test with ETV7, 1.44 fold enrichment (6-mer frequency, TF over GST control); in the test with ELF5, 1.3 fold enrichment (6-mer frequency, TF over GST control). Moreover, the binding signal is 1.37 fold enrichment (6-mer frequency, TF over GST control) with ETV3 and 1.29 fold enrichment (6-mer frequency, TF over GST control) with ETV6.
On to CTCACG, for which the binding signal in the test with ERF was 1.25 fold enrichment (6-mer frequency, TF over GST control); with ETV3L it was 1.3 fold enrichment (6-mer frequency, TF over GST control); with ETS2, 1.4 fold enrichment (6-mer frequency, TF over GST control); with SPDEF, 1.26 fold enrichment (6-mer frequency, TF over GST control); with ETV7, 1.25 fold enrichment (6-mer frequency, TF over GST control); with ELF5, 1.26 fold enrichment (6-mer frequency, TF over GST control). Also, the binding signal in the test with ETV3 is 1.23 fold enrichment (6-mer frequency, TF over GST control); with ETV6, 1.25 fold enrichment (6-mer frequency, TF over GST control).
For the sequence TTAGGG, the binding signal with ERF is 1.21 fold enrichment (6-mer frequency, TF over GST control); with ETV3L it was 1.14 fold enrichment (6-mer frequency, TF over GST control); with ETS2, 1.08 fold enrichment (6-mer frequency, TF over GST control); in the test with SPDEF, 1.18 fold enrichment (6-mer frequency, TF over GST control); with ETV7, 1.06 fold enrichment (6-mer frequency, TF over GST control); with ELF5 it was 1.11 fold enrichment (6-mer frequency, TF over GST control). Also, the binding signal with ETV3 was 1.11 fold enrichment (6-mer frequency, TF over GST control); in the test with ETV6, 1.08 fold enrichment (6-mer frequency, TF over GST control).
For CTACCA, the binding signal with ERF was 1.26 fold enrichment (6-mer frequency, TF over GST control); with ETV3L it was 1.21 fold enrichment (6-mer frequency, TF over GST control); in the test with ETS2 it was 1.26 fold enrichment (6-mer frequency, TF over GST control); with SPDEF, 1.23 fold enrichment (6-mer frequency, TF over GST control); with ETV7 it was 1.29 fold enrichment (6-mer frequency, TF over GST control); with ELF5, 1.26 fold enrichment (6-mer frequency, TF over GST control). Besides, the binding signal is 1.21 fold enrichment (6-mer frequency, TF over GST control) in the test with ETV3 and 1.26 fold enrichment (6-mer frequency, TF over GST control) with ETV6.
Regarding TCCTCA, the binding signal was 1.32 fold enrichment (6-mer frequency, TF over GST control) with ERF; 1.62 fold enrichment (6-mer frequency, TF over GST control) with ETV3L; 1.56 fold enrichment (6-mer frequency, TF over GST control) with ETS2; 1.59 fold enrichment (6-mer frequency, TF over GST control) in the test with SPDEF; 1.38 fold enrichment (6-mer frequency, TF over GST control) in the test with ETV7; 2.13 fold enrichment (6-mer frequency, TF over GST control) with ELF5. Further, the binding signal with ETV3 is 1.61 fold enrichment (6-mer frequency, TF over GST control); with ETV6, 1.54 fold enrichment (6-mer frequency, TF over GST control).

For the origin of these results see paper PMC7862700, “An all-to-all approach to the identification of sequence-specific readers for epigenetic DNA modifications on cytosine”.
